About 83,000 compounds went through this panel and 20% of them were active in at least one assay; those are over-represented in the sample as a whole.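 For each line, cells grew in 96-well plates with the test compound present at a single concentration for 48 hours.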 Unmarked numbers belong to inactive results. Activity calls are given as the source filed them. The calls were made as follows: active = growth percent below 10; inactive = the rest.
Key:
Assay in all cases: NCI-60 one-dose screen, 48 h (100 = growth as untreated, 0 = no growth, -100 = all killed)
Details in all cases: 10 µM unless noted
[1] = test system: DU-145 prostate
[2] = test system: K-562 leukemia
[3] = test system: MALME-3M melanoma
[4] = test system: MDA-MB-231 breast
[5] = test system: RXF 393 renal
[6] = test system: SF-268 CNS
[7] = test system: SF-295 CNS
[8] = test system: SF-539 CNS
[9] = test system: UACC-257 melanoma
[10] = test system: M14 melanoma

Row | SMILES | growth [1] [%] | growth [2] | growth [3] | growth [4] | growth [5] | growth [6] [%] | growth [7] | growth [8] | growth [9] | growth [10]
1 | C#CCN(C)CCCOc1ccc(NC(=O)CCCCCCC(=O)NO)cc1Cl | 26.3 | 18.5% | 21.1% | 16.3% | -44.3% (active) | 39.3 | 7.83% (active) | 20.3% | 25.6% | 23%
2 | Cc1ccccc1NC(=O)Nc1nc2ccc([N+](=O)[O-])cc2s1 | 20.3 | 5.43% (active) | -6.54% (active) | 17.6% | 12.1% | 18.6 | 6.9% (active) | 13.6% | -1.96% (active) | 19.9%
3 | CN1CCN(Cc2ccc(NC(=O)c3cncc(C#Cc4cnc(N)nc4)c3)cc2C(F)(F)F)CC1 | 34.4 | 5.93% (active) | -31.1% (active) | -7.34% (active) | 26.4% | 28.1 | 33.1% | 14.6% | 22.1% | -19.3% (active)
4 | Cc1ccc2c(n1)C(=O)C(Cl)=C(Nc1ccc(C#N)cc1)C2=O | 112 | 5.72% (active) | 27% | 92.3% | 92.1% | 97 | 118% | 100% | 74.8% | 86.2%
5 | CC1(C)CC[C@]23CC[C@]4(C)[C@H](CC[C@@H]5[C@@]6(C)CC[C@H](NCO)C(C)(C)[C@@H]6CC[C@]54C)[C@H]2[C@H]1OC3 | 14.8 | 4.93% (active) | 93.5% | 19.7% | 56.3% | 77 | 59.6% | 69% | 103% | 35.9%
6 | CC/C(=C(/c1ccc(Cl)cc1)c1ccc(OCCN)cc1)c1ccccc1 | 82.7 | 19.7% | 94.8% | 86.6% | 92.8% | 103 | 107% | 98.6% | 106% | 88.7%
7 | Cc1ccc2c(n1)C(=O)C(Cl)=C(Nc1cccc(C(=O)OC(C)(C)C)c1)C2=O | 94.8 | -18.1% (active) | 127% | 74.4% | 84.3% | 93.4 | 104% | 105% | 72.3% | 96.5%
8 | C1=CC(c2nn3c(-c4ccccc4)nnc3s2)=Cc2ccccc2O1 | 84.8 | 43.5% | 74.1% | 78.3% | 22.7% | 77.8 | 97.9% | 71.7% | 67.8% | 65%
9 | COc1cc(-c2nc(-c3ccccc3)[nH]c2-c2ccnc(NCCCNS(=O)(=O)c3ccc(C)cc3)n2)ccc1F | 86.7 | 58.9% | 100% | 91.7% | 82.7% | 80.2 | 99.6% | 89.4% | 99.7% | 77.7%
10 | COc1ccc(-c2cc(-c3ccc(N(C)C)cc3)n3c(n2)nc2ccccc23)cc1 | 73.3 | 20.8% | 118% | 75.2% | 86.5% | 76.9 | 48.6% | 82.6% | 58% | 29.1%
11 | O=C(/C=C/c1cc(Cl)ccc1Cl)Nc1ncc(Cc2ccc(Cl)cc2)s1 | 14.8 | 9.62% (active) | 49% | 6.75% (active) | 33.7% | 34.7 | -2.3% (active) | -22.6% (active) | 49.1% | 5.98% (active)
12 | Cc1ccc(S(=O)(=O)NCCCNc2nccc(-c3[nH]c(-c4ccccc4)nc3-c3ccc(F)c(O)c3)n2)cc1 | 98.6 | 30.4% | 2.9% (active) | 71.1% | 97.9% | 105 | 94.9% | 105% | 23.8% | 22.9%
13 | CC1(C)CC[C@]2(C(=O)O)CC[C@]3(C)C(=CC[C@@H]4[C@@]5(C)CC[C@H](NOCCCN)C(C)(C)[C@@H]5CC[C@]43C)[C@@H]2C1 | 94.7 | 46.4% | 91.6% | 92.4% | 68.8% | 100 | 101% | 86.4% | 89.2% | 94.7%
14 | CCOC(=O)c1ccccc1NC1=C(Cl)C(=O)c2nc(C)ccc2C1=O | 112 | 89.6% | 107% | 90.3% | 102% | 99.2 | 110% | 96.1% | 99.2% | 109%
15 | O=C1C(N2CCN(c3ccccc3)CC2)=C(Cl)C(=O)c2ncccc21 | 45.7 | 6.19% (active) | -1.87% (active) | 75.3% | 27.8% | 79.4 | 103% | 81.2% | 55.4% | 69.6%
